PAFAH2 FP inh = PAFAH2 (human) inhibition. inhibition, % at 3.39 µM. AID 492956. 0.99% of 340,000 active. Q99487. recombinant PAFAH2, FP-rhodamine activity probe, fluorescence polarization;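 active = inhibition above the mean over all tested compounds plus 3 SD, cut at about 30% in these data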;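 also: inhibitors block probe labeling of enzyme so polarization drops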
PAFAH1B3 FP inh = blocks human PAF acetylhydrolase 1B catalytic subunit 3; recombinant PAFAH1B3, FP-rhodamine probe, fluorescence polarization; inhibition, % at 3.39 µM; 0.28% of 340,000 active; AID 492972;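 active = inhibition above the screen-wide average of all tested compounds plus 3 SD, cut at about 25% in these data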
ZTA counter = blocks Epstein-Barr virus ZTA, an EBNA-1 counter-screen; ZTA-DNA binding, fluorescence polarization; P03206; inhibition, % at 11 µM; 0.15% of 320,000 active; in the data active = inhibition above about 33%
Target sequence (P03206 whole entry, looked up): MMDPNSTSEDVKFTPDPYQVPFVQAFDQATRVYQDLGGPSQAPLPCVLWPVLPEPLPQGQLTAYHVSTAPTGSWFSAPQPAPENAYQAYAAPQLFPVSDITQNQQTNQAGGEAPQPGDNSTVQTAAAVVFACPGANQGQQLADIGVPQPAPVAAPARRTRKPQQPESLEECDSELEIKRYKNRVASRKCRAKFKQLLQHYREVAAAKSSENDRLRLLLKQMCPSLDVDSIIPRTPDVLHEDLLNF
PAFAH1B2 inh = PAFAH1B2 (human) inhibition; P68402; 1.2% of 340,000 active; AID 492953; recombinant PAFAH1B2, FP-rhodamine activity probe, fluorescence polarization; inhibition, % at 3.39 µM;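 active = inhibition above the mean of all tested compounds plus 3 SD, cut at about 24% in these data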
Target sequence (P68402 whole entry, looked up): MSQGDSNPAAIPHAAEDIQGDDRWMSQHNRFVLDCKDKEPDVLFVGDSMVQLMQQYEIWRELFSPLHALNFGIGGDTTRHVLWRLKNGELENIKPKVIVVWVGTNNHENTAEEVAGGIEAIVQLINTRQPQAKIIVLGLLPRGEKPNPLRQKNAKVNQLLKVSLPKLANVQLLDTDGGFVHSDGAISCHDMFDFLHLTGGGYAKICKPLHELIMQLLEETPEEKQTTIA
pPAFAH FP inh = pPAFAH (human) enzyme inhibition. Q13093. recombinant pPAFAH, FP-rhodamine probe fluorescence polarization. inhibition, % at 3.39 µM. 1.5% of 330,000 active. AID 463082;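 active = inhibition above the mean inhibition across the screen plus 3 SD, cut at about 25% in these data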;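 also: inhibitors block binding of the rhodamine activity-based probe so polarization drops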
EBNA-1 inhibitor = blocks EBNA-1 binding to DNA. EBNA-1 DNA binding, fluorescence polarization. inhibition, % at 14.8 µM. 0.34% of 300,000 active. AID 1950; in the data active = inhibition above about 28%
Hits are given with their value; i = inactive; nt = no result given. The list is not random: actives were taken first. Their share in the collection is about 2.9%.

SMILES	PAFAH2 FP inh	PAFAH1B3 FP inh	ZTA counter	PAFAH1B2 inh	pPAFAH FP inh	EBNA-1 inhibitor
Cc1cc(C)c(C#N)c(SCc2ccccc2)n1	i	i	i	i	i	i
C[C@H](CO)N1C[C@H](C)[C@@H](CN(C)C(=O)Nc2ccc(C(F)(F)F)cc2)Oc2c(NC(=O)Nc3ccccc3)cccc2C1=O	i	i	nt	57.1	i	nt
Cc1cccc(NS(=O)(=O)c2ccc(C(=O)N3CC(C)OC(C)C3)cc2)c1C (configuration not stated)	i	i	i	i	29	i
CC(C)NS(=O)(=O)c1ccc(OCC(=O)N2CCCC2)cc1	i	i	i	i	i	i
Cc1ccnc(NCc2ccc(Br)cc2)c1	i	i	i	27	i	i
COc1ccc(C(=O)N2CCC(n3nccc3NC(=O)C3CC3)CC2)cc1F	i	i	i	i	i	i
Cc1cccc(NS(=O)(=O)c2cccc(C(=O)NCCCN3CCCC3=O)c2)c1	i	i	i	i	27.8	i
O=C(NCc1ccco1)c1ccccc1NS(=O)(=O)c1ccc(Br)s1	i	i	i	i	28.4	i
NNC(=O)c1nn(-c2ccccc2)cc1O	nt	nt	i	nt	31	i
C=CCOc1c(Br)cc(/C=N/Nc2ccc(C(=O)O)cc2)cc1OCC	i	i	i	i	29.6	i
O=C(NCCC1=CCCCC1)C1CCCN(S(=O)(=O)c2ccccc2)C1 (configuration not stated)	i	i	i	27.5	i	i
NC(=S)NN=C1CCCCCCCCCC1	i	i	nt	27.5	nt	nt
CC1=NN(c2ccccc2)C(=O)/C1=C/c1cccs1	i	i	i	i	i	i
O=C1S/C(=C\c2ccc(O)c([N+](=O)[O-])c2)C(=O)N1c1ccccc1Cl	i	i	i	i	34	i
O=C(COC(=O)C1CC2C=CC1C2)Nc1ccc2c(c1)OC(F)(F)O2 (configuration not stated)	46	i	i	i	26	i
COc1ccc(CCN(C)C(=O)c2ccc(S(=O)(=O)Nc3ccccc3C)cc2)cc1OC	nt	nt	i	nt	25	i
O=C(NNc1cc(Br)c(O)c(Br)c1)c1ccccc1	52	i	i	i	i	i
Cc1ccccc1OC(C)C(=O)NCCCN1CCOCC1 (configuration not stated)	i	i	i	i	i	i
CCC[C@@H]1CCCO[C@@](C(=O)NCc2ccccn2)(C(F)(F)F)C1	i	i	i	30.1	i	i
O=C(/C=C(\O)c1ccccc1)C(=O)NNC(=O)c1ccccc1	i	i	i	i	i	i
NC(=NCCc1ccccc1)NS(=O)(=O)c1ccccc1F	i	i	i	i	i	i
O=C(Nc1ccccc1N1CCCCC1)c1cc(S(=O)(=O)N2CCOCC2)ccc1F	i	i	nt	i	nt	nt
CCOC(=O)c1c(NC(=O)COC(=O)c2ccccc2NC)sc(C(=O)N(C)C)c1C	i	i	i	i	i	i
Cc1ccc(OCCC(=O)NNC(=O)c2nn(C)c(=O)c3ccccc23)cc1	i	i	i	i	i	nt
O=C(CCN1C(=O)/C(=C\C=C\c2ccccc2)SC1=S)Nc1ccccc1C(=O)O	i	i	i	i	29.8	i
SMILES	PAFAH2 FP inh	PAFAH1B3 FP inh	ZTA counter	PAFAH1B2 inh	pPAFAH FP inh	EBNA-1 inhibitor
CCOC(=O)CN(Cc1ccccc1)C(=O)OC(C)(C)C	nt	nt	i	nt	i	i
CC(=O)N1CCOc2ccc(S(=O)(=O)NCc3ccc(C)cc3)cc21	i	i	i	34	i	i
CC(/C=C1\SC(=S)N(NC(=O)c2ccc(C)cc2)C1=O)=C\c1ccccc1	i	i	i	i	i	i
O=[N+]([O-])c1cc(CN2CCCC2)c2cccnc2c1O	36	i	i	i	66	i
O=C(COC(=O)CCC1CCCC1)Nc1ccc(F)cc1	i	i	i	i	32	nt
COc1ccc(NC(=O)Cc2cccc(F)c2)cc1S(=O)(=O)Nc1ccccc1Cl	i	i	i	i	30	i
CC(C)(C)c1ccc(-n2ncc3c2CCCC3NC(=O)CCN2CCCCC2=O)cc1 (configuration not stated)	i	i	i	i	64	i
COc1cc(/C=C/C(=O)OCC(=O)NC(=O)NC2CCCC2)ccc1OCC#N	i	i	nt	i	nt	nt
Cc1nc(CN(C)Cc2nc(Cc3ccccc3Cl)no2)cs1	i	i	i	i	i	i
NS(=O)(=O)c1ccc(Nc2nc(-c3ccc(O)cc3O)cs2)cc1	i	i	i	i	27	i
O=C(CN(c1cccc([N+](=O)[O-])c1)S(=O)(=O)c1ccccc1)N1CCCCC1	i	i	i	i	i	i
CCN(Cc1ccccc1)c1ccc(N=Nc2nn(C)c(C)c2[N+](=O)[O-])cc1	i	i	i	62	25	i
O=c1c2ccccc2sc2ccccc12	i	i	nt	i	nt	nt
COc1ccc2c3c([nH]c2c1)[C@H]1C[C@H]2[C@H](C[C@@H](O)[C@H](OC)[C@H]2C(=O)O)CN1CC3	i	i	i	i	i	i
Cc1nc(NC(=O)c2ccccc2)sc1-c1csc(Nc2ccc(C(=O)O)cc2)n1	32	29	nt	i	nt	nt
O=C1C(=O)N2C(=C1C(=O)N1CCCCCC1)c1ccccc1CC21CCCC1	i	i	i	56.9	i	i
CN(C)c1ccc(/C=C(\C#N)c2ccccc2)cc1	i	i	nt	i	nt	nt
O=C(C1Cc2ccccc2CN1C(=O)c1ccccc1)N1CCN(c2ccccc2)CC1 (configuration not stated)	i	i	i	i	i	i
C=CCNC(=O)CC(=O)N/N=C/c1cccs1	i	i	i	i	i	i
O=C(N/C(=C/c1ccc(Cl)cc1)c1nc2ccccc2[nH]1)c1ccco1	i	i	i	i	i	i
Clc1ccc(-c2cc(CSc3ccccc3)on2)cc1	i	i	i	i	i	i
CCN(CC)c1ccc(NC(=O)CSc2ccsc2[N+](=O)[O-])c(C)c1	i	i	i	i	28	i
O=c1[nH]cc(-c2ccc(Br)cc2)n1Cc1ccccc1	i	i	i	i	i	i
CC(C)(C)c1ccc(NC(=O)N2CCCN(c3ccc([N+](=O)[O-])cn3)CC2)cc1	i	i	i	25	i	i
O=C(CN1CCCc2ccccc21)N/N=C/c1ccccc1	i	i	i	i	i	i
COc1cccc(/C=N/n2nnnc2N)c1O	i	i	i	i	i	i
CC1CCc2sc(C(=O)N3CCN(c4ncccn4)CC3)cc2C1 (configuration not stated)	i	i	i	i	27.9	i
O=C(O)c1cccc(S(=O)(=O)Nc2ccccc2Cl)c1	i	i	i	i	i	i
O=C(O/N=C1\CCS(=O)(=O)c2sccc21)c1c(F)cccc1F	i	i	i	i	i	i
